# Laboratory results taken from PubChem BioAssay (EPA / NIEHS).
# Inconclusive results are not listed. Activity calls are given as the source filed them. The calls were made as follows, unless noted: active = hit-call score of the fitted dose curve at least 0.9, where 1 is the maximum; inconclusive = response in the unintended direction; inactive = score below 0.9.
# Experiments:
# [1] = biological target: Sodium channel protein type 1 subunit alpha (Rattus norvegicus) (UniProt P04774); assay: NVS_IC_rNaCh_site2: NovaScreen (NVS) Ion Channel Assay for rat Sodium Channel, Site 2 (NaCh) (AID 2283322);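 also: hit means loss of radioligand binding signal relative to DMSO so AC50 marks displacement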
# Procedure, shortened: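 Initial duplicate single-point testing at 25 uM, followed by concentration-response runs for actives. Binding of radioligand to rat forebrain membranes quantified after 1 h via filter-based radiodetection.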
# [2] = biological target: human Dopamine Transporter (DAT), SLC6A3 (gene 6531) (UniProt Q01959); assay: NVS_TR_hDAT: NovaScreen (NVS) Transporter Assay for human Dopamine Transporter (DAT) (AID 2283374);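 also: activity means loss of bound radioligand signal relative to DMSO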
# Procedure, shortened: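 hDAT membranes + tritiated/iodinated radioligand, competitive displacement; 1 h; filter scintillation readout. Single conc 25 uM (duplicate), then conc-response for actives. DMSO = negative control.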
# [3] = biological target: Bile acid receptor (Homo sapiens) (UniProt Q96RI1); assay: OT_FXR_FXRSRC1_0480: Odyssey Thera (OT) 8-hour HEK293T Protein-Complementation Assay for Farnesoid X receptor/SRC-1 Co-activator (AID 2283383)
# Procedure, shortened: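 Binding of FXR to coactivator SRC-1 was read as fluorescence from a reconstituted split reporter in HEK293T cells, 8 h after chemical addition. Only increases in signal versus DMSO were fit.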
# [4] = CEETOX_H295R_OHPREG: CeeTox H295R High-throughput Steroidogenesis Assay for OH-Pregnenolone (OHPREG) (AID 2283434; active = hit-call score of the fitted dose curve at least 0.9, where 1 is the maximum; inactive = score below 0.9); details: actives raise or lower the signal
# Procedure, shortened: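 H295R, 10 uM forskolin pre-stim 48 h; test chemical 48 h, 0.1% DMSO final. MTBE extraction, reverse-phase C18 HPLC-ESI+ MS/MS of medium. Gain/loss vs DMSO; viability by MTT in same wells.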
# [5] = CEETOX_H295R_OHPROG: CeeTox H295R High-throughput Steroidogenesis Assay for OH-Progesterone (OHPROG) (AID 2283435; active = hit-call score of the fitted dose curve at least 0.9, where 1 is the maximum; inactive = score below 0.9;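 also: 17alpha-hydroxyprogesterone secreted into medium measured by HPLC-MS/MS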); details: actives raise or lower the signal
# Procedure, shortened: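 Medium steroid levels read by LC-MS/MS after 48 h chemical treatment (0.1% DMSO) of human adrenal H295R cells that had been forskolin-primed (10 uM, 48 h). Gain or loss fitted against DMSO; MTT cytotoxicity checked per well.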
# [6] = CEETOX_H295R_PROG: CeeTox H295R High-throughput Steroidogenesis Assay for Progesterone (PROG) (AID 2283442; active = hit-call score of the fitted dose curve at least 0.9, where 1 is the maximum; inactive = score below 0.9); details: actives raise or lower the signal
# Procedure, shortened: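 H295R human adrenal cells were prestimulated with 10 uM forskolin for 48 h, then exposed to test chemical (0.1% DMSO final) for 48 h. Medium progesterone was MTBE-extracted and quantified by HPLC-MS/MS, with bidirectional fitting against DMSO.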
# [7] = CCTE_Deisenroth_AIME_384WELL_CTox_Active: Cytotoxicity Assessment (CTOX) in CCTE's 384-well Estrogen Receptor Transactivation Assay with AIME metabolic competence (metabolism positive), Deisenroth Lab (AID 2284037);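 also: chemicals first conditioned 2 h by alginate-bound induced rat liver S9 before cells; activity means signal loss indicating cell death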
# Procedure, shortened: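 Chemicals pre-incubated 2 hours with alginate-immobilised phenobarbital/beta-naphthoflavone-induced male Sprague Dawley rat liver S9, then conditioned medium applied 24 hour to VM7Luc4E2 cells. Viability by fluorogenic protease substrate; 10-point series 0.002 - 200 uM.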
# [8] = biological target: sheep Cyclooxygenase-1 (Cox1), PTGS1 (gene 443551) (UniProt P05979); assay: NVS_ENZ_oCOX1: NovaScreen (NVS) Enzymatic Assay for sheep Cyclooxygenase-1 (Cox1) (AID 2283239);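 also: actives reduce cyclooxygenase activity so potencies are for inhibitors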
# Procedure, shortened: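 Cell-free colorimetric assay of enzyme activity in a native extract of ovine seminal vesicles. Absorbance was read 0.66 hour after compound addition. Loss of signal relative to the DMSO negative control was scored, with actives from the 25 uM duplicate primary screen retested in concentration series.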
# [9] = biological target: Androgen Receptor/SRC-1 Co-activator, AR (gene 367) (UniProt P10275); assay: OT_AR_ARSRC1_0960: Odyssey Thera (OT) 16-hour HEK293T Protein-Complementation Assay for Androgen Receptor/SRC-1 Co-activator (AID 2283353);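 also: actives raise the signal above DMSO so potency reflects increased AR and SRC-1 complex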
# Procedure, shortened: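 Endpoint is gain-of-signal N/C fluorescence ratio in the 488 nm channel versus DMSO, from at least 400 cells per image, measured 16 h post-dosing. Cells: HEK293T stably carrying split-Venus AR/SRC-1 complementation constructs.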
# [10] = biological target: Androgen Receptor/SRC-1 Co-activator, AR (gene 367) (UniProt P10275); assay: OT_AR_ARSRC1_0480: Odyssey Thera (OT) 8-hour HEK293T Protein-Complementation Assay for Androgen Receptor/SRC-1 Co-activator (AID 2283354);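 also: hits raise the complementation signal above DMSO so AC50 marks enhancers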
# Procedure, shortened: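 Split-Venus PCA, stable HEK293T, AR/SRC-1 fusions; 8 h exposure. Readout: 488nm N/C fluorescence ratio, ≥400 cells/image; fitted upward vs DMSO baseline.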
# [11] = biological target: Peroxisome proliferator-activated receptor gamma (Homo sapiens) (UniProt P37231); assay: NVS_NR_hPPARg: NovaScreen (NVS) Nuclear Receptor Binding Assay for human Peroxisome Proliferator-activated Receptor gamma (PPARg) (AID 2283370)
# Procedure, shortened: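 Cell-free binding to extracted PPARg protein, read by fluorescence polarization 2 h after dosing; loss of signal relative to DMSO baseline marks displacement. Primary screen in duplicate at 25 uM, actives retested in concentration series.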
# [12] = biological target: human Norepinephrine Transporter (NET), SLC6A2 (gene 6530) (UniProt P23975); assay: NVS_TR_hNET: NovaScreen (NVS) Transporter Assay for human Norepinephrine Transporter (NET) (AID 2283377);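 also: cell-free membrane protein extracted from CHO cells expressing human NET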;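 as to AC50: displacement of radioligand from human NET seen as loss of scintillation signal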
# Procedure, shortened: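 CHO cell extracts expressing the transporter; tritiated or iodinated tracer displaced competitively; filtration plus scintillation readout at 1 h. Single-point duplicates at 25 uM, concentration series for follow-up; activity = signal drop relative to DMSO.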
# [13] = biological target: human Matrix Metalloproteinase-9 (MMP9), MMP9 (gene 4318) (UniProt P14780); assay: NVS_ENZ_hMMP9: NovaScreen (NVS) Enzymatic Assay for human Matrix Metalloproteinase-9 (MMP9) (AID 2283190);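 also: cell-free recombinant MMP9 protease activity read by fluorescent substrate signal; active means inhibition seen as loss of fluorescence signal versus DMSO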
# Procedure, shortened: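 Inhibition was scored as loss of fluorescence signal against DMSO controls. The recombinant protease was exposed to chemicals for 1 hour before reading; initial testing used 25 uM in duplicate.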
# [14] = biological target: Muscarinic acetylcholine receptor M2 (Homo sapiens) (UniProt P08172); assay: NVS_GPCR_hM2: NovaScreen (NVS) G Protein-Coupled Receptor Assay for human Muscarinic, M2 Receptor (AID 2283273)
# Procedure, shortened: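 Filter-based radiodetection read bound radioligand 1 h after dosing CHO-derived membrane protein. Single-concentration duplicates (25 uM) first, then concentration-response for actives; signal loss versus DMSO scored.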
# [15] = biological target: guinea pig Sigma Receptor, Non-selective Binding, SIGMAR1 (gene 100135589) (UniProt Q60492); assay: NVS_OR_gSIGMA_NonSelective: NovaScreen (NVS) Nuclear Receptor Binding Assay for guinea pig Sigma Receptor, Non-selective Binding (AID 2283367)
# Procedure, shortened: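 Membranes from guinea pig brain incubated with radioligand and test chemical for 1 h, then filtered and scintillation-counted. Duplicate primary testing at 25 uM, with concentration-series follow-up for actives.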
# [16] = CCTE_Deisenroth_5AR_NBTE_donor: CCTE's 5alpha-reductase NanoBRET Target Engagement Assay […], Deisenroth Lab (AID 2284319; active = hit-call score of the fitted dose curve at least 0.9, where 1 is the maximum; inactive = score below 0.9); details: actives raise or lower the signal
# Procedure, shortened: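 SRD5A2-NanoLuc, HEK293T, 20 h expression. Chemical 10 nM - 29.9 uM, 8 conc, duplicate; 3 h preincubation + 2 h testosterone tracer. Nano-Glo substrate plus extracellular NanoLuc inhibitor; donor lum 460 nm. DMSO baseline, bidirectional fit.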
# [17] = CCTE_Deisenroth_5AR_NBTE_acceptor: CCTE's 5alpha-reductase NanoBRET Target Engagement Assay - Autofluorescence Screen, Deisenroth Lab (AID 2284321; active = hit-call score of the fitted dose curve at least 0.9, where 1 is the maximum; inactive = score below 0.9;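 also: compound fluorescence in the acceptor channel under 460 nm excitation flags autofluorescence artifacts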); details: actives raise or lower the signal
# Procedure, shortened: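 HEK293T cell-based NanoBRET assay read 5 h after dosing; this acceptor channel serves as an autofluorescence artifact screen. Chemicals at nominal 100 uM were scanned in three independent runs (n=3), excitation 460 nm. Fitting was bidirectional versus DMSO baseline.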
# SRD5A2 (gene 6716) = assay: CCTE_Deisenroth_5AR_NBTE_ratio: CCTE's 5alpha-reductase NanoBRET Target Engagement Assay - Ratio, Deisenroth Lab (AID 2284322; active = hit-call score of the fitted dose curve at least 0.9, where 1 is the maximum; inactive = score below 0.9); details: actives raise or lower the signal
# Procedure, shortened: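 HEK293T cells transiently expressing an SRD5A2-NanoLuc fusion (20 h post-transfection) were exposed to test chemical (10 nM - 29.9 uM, 8 points) for 3 h, then testosterone tracer for a further 2 h. Acceptor/donor BRET ratio was fitted bidirectionally against DMSO baseline.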
# [18] = biological target: D(1A) dopamine receptor (Homo sapiens) (UniProt P21728); assay: NVS_GPCR_hDRD1: NovaScreen (NVS) G Protein-Coupled Receptor Assay for human Dopamine Receptor D1 (DRD1) (AID 2283269)
# Procedure, shortened: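 HEK293-derived receptor preparation; radioligand competitive displacement; 1 h; filtration + scintillation counting. DMSO = negative control/baseline. Primary: 25 uM, duplicate; secondary: concentration–response for actives.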
# Sequence of human Dopamine Transporter (DAT), SLC6A3 (gene 6531) (Q01959 whole entry, looked up): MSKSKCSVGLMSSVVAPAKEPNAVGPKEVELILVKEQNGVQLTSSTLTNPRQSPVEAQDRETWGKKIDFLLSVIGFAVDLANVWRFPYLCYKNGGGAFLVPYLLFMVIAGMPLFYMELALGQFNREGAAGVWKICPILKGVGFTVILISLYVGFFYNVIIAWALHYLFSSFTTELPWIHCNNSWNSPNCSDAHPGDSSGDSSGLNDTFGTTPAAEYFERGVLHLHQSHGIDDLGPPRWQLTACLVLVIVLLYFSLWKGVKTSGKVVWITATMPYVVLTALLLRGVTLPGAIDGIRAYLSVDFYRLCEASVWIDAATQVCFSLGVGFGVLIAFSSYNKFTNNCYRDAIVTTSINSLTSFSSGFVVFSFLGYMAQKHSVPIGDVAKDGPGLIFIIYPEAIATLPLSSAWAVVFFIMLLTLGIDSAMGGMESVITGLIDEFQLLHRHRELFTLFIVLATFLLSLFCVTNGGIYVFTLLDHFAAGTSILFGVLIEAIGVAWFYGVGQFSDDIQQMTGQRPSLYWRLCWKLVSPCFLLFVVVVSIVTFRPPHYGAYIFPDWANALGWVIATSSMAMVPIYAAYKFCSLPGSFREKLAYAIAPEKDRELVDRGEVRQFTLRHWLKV
# Sequence of Androgen Receptor/SRC-1 Co-activator, AR (gene 367) (P10275 whole entry, looked up, the tested form may be a part): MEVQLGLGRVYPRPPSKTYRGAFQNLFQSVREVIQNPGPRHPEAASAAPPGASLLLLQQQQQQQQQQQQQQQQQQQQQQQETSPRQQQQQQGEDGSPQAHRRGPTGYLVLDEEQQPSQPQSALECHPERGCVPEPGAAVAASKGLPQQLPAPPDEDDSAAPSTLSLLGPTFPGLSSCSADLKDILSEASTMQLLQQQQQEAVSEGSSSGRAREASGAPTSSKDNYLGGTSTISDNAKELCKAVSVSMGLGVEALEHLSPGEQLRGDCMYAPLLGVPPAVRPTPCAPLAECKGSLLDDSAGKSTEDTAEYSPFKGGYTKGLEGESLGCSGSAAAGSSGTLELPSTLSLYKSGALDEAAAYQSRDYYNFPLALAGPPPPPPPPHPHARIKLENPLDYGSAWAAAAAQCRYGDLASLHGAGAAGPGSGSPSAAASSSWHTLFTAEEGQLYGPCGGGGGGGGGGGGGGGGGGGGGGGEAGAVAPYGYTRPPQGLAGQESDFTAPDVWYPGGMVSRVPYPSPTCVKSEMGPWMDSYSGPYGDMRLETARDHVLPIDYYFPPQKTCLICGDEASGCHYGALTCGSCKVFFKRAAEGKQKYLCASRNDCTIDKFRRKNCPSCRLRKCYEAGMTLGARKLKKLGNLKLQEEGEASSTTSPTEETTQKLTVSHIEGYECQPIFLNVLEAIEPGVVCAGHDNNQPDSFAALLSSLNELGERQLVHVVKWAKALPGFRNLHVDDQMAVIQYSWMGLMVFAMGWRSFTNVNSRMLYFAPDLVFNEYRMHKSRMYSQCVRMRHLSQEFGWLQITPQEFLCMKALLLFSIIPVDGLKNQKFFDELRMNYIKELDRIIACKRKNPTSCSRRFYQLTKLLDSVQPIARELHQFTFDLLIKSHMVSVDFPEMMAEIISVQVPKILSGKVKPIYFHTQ
# Sequence of Bile acid receptor (Homo sapiens) (Q96RI1 whole entry, looked up): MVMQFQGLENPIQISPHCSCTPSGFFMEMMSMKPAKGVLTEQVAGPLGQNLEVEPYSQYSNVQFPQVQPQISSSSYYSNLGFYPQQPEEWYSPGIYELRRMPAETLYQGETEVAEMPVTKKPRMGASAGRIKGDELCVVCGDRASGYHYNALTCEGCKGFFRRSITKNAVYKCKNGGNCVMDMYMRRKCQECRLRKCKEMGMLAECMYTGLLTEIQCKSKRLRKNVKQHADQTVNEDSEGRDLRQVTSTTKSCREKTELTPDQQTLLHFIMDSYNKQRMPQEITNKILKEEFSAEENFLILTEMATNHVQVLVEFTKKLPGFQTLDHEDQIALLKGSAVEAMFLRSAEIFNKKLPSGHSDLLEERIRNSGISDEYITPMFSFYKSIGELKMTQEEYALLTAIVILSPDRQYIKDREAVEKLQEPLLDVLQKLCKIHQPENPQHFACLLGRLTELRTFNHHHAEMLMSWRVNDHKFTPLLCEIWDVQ
# Sequence of human Norepinephrine Transporter (NET), SLC6A2 (gene 6530) (P23975 whole entry, looked up): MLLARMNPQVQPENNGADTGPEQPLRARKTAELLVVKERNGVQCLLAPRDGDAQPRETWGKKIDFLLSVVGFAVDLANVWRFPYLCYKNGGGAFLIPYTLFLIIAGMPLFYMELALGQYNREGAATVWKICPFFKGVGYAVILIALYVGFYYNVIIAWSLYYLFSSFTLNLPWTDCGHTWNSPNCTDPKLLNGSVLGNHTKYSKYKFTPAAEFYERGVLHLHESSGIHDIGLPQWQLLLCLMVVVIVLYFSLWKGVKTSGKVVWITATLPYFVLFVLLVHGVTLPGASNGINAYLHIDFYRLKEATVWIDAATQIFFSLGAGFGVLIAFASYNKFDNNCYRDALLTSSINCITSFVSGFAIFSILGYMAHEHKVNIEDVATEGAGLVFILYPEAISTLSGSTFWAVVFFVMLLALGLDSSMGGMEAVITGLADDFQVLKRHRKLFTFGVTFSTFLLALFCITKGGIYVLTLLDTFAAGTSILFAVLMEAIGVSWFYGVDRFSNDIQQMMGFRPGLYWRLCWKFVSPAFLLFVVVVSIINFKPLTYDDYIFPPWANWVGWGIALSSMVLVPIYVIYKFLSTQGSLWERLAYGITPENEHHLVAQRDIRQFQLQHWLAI
# Sequence of Peroxisome proliferator-activated receptor gamma (Homo sapiens) (P37231 whole entry, looked up): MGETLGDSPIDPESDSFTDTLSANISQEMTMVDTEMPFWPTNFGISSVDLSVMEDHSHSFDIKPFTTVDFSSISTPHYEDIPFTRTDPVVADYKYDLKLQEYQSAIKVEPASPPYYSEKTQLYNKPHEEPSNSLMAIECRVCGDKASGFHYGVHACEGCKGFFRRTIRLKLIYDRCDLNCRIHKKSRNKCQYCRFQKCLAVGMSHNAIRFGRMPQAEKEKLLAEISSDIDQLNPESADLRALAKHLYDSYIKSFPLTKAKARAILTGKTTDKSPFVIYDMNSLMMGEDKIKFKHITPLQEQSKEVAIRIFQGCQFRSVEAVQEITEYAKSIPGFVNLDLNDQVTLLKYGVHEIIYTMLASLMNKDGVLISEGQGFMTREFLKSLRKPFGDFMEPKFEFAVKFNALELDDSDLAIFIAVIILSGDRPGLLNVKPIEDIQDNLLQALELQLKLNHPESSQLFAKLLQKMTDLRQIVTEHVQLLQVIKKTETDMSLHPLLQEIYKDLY
# Sequence of sheep Cyclooxygenase-1 (Cox1), PTGS1 (gene 443551) (P05979 whole entry, looked up): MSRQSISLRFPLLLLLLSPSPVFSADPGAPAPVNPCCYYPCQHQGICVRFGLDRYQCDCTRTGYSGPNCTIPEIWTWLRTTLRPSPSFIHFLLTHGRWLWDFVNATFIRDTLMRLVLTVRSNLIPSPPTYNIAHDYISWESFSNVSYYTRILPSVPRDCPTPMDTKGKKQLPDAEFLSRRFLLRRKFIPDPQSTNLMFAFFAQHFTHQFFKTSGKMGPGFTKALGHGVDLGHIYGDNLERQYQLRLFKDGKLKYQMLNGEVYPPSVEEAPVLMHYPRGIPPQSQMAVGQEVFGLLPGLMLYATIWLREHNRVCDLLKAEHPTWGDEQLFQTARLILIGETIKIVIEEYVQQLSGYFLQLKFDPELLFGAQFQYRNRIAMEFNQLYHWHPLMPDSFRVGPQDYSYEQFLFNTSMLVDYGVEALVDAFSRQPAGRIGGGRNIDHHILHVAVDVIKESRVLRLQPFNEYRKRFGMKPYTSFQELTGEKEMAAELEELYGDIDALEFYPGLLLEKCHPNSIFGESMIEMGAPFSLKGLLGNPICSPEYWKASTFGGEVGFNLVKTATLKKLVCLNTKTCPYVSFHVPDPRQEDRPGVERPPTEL
# Sequence of D(1A) dopamine receptor (Homo sapiens) (P21728 whole entry, looked up): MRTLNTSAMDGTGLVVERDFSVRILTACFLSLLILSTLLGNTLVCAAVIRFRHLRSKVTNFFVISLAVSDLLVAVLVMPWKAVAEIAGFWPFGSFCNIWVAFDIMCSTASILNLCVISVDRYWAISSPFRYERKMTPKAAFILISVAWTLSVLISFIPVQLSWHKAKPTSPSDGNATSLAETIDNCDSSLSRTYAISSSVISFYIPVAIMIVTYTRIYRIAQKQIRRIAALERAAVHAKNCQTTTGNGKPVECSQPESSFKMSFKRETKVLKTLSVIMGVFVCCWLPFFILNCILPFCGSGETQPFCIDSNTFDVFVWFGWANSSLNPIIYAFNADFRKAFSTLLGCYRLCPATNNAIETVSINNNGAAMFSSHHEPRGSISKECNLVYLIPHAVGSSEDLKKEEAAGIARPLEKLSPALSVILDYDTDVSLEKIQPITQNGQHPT
# Sequence of Muscarinic acetylcholine receptor M2 (Homo sapiens) (P08172 whole entry, looked up): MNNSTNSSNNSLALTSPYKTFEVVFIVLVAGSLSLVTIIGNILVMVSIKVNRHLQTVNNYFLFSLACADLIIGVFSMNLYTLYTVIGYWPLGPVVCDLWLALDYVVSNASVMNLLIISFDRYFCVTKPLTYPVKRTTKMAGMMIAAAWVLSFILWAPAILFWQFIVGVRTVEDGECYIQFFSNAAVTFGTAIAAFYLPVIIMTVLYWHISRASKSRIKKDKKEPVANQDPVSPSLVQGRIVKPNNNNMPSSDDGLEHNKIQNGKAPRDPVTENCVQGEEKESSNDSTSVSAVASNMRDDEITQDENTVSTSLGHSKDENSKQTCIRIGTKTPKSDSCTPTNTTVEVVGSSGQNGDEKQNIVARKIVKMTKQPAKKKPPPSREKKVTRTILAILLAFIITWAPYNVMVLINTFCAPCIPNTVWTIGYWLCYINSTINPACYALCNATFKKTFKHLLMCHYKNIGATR
# Sequence of guinea pig Sigma Receptor, Non-selective Binding, SIGMAR1 (gene 100135589) (Q60492 whole entry, looked up): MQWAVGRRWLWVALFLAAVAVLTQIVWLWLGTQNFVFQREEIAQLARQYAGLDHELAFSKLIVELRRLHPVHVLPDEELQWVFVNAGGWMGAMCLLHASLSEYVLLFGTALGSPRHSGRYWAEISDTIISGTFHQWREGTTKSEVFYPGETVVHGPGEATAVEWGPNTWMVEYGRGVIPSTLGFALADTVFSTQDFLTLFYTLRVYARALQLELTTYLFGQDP
compound,measurement,setting,value
O=C(C(=O)c1ccccc1)c1ccccc1,outcome,[1],inactive
same,AC50,[2],1.07 µM (active)
CCCCOC(=O)COc1ccc(Cl)cc1Cl,outcome,[3],inactive
same,outcome,[4],inactive
same,AC50,[5],74.6 µM (active)
same,outcome,[6],inactive
same,outcome,[7],inactive
CC(C)CC(=O)CC(C)C,outcome,[7],inactive
CCC(C)NC(N)=O (configuration not stated),AC50,[2],26.9 µM (active)
N#CCN(CC#N)CCN(CC#N)CC#N,outcome,[8],inactive
CO[Si](CCCNCCN)(OC)OC,outcome,[9],inactive
same,outcome,[10],inactive
CC/C=C\CCO,outcome,[7],inactive
O=C(c1ccccc1)c1ccccc1O,outcome,[9],inactive
same,outcome,[10],inactive
CCOC(=O)CC(=O)OCC,outcome,[3],inactive
O=C(CC(C(=O)OC1CCCCC1)S(=O)(=O)O)OC1CCCCC1 (configuration not stated),outcome,[11],inactive
O=C1NC(=O)[C@@H]2CC=CC[C@H]12,outcome,[12],inactive
CCO[Si](OCC)(OCC)c1ccccc1,AC50,[13],1.37 µM (active)
C[N+](C)(C)CC(=O)[O-],outcome,[8],inactive
CC[N+](CC)(CC(=O)Nc1c(C)cccc1C)Cc1ccccc1,AC50,[14],0.419 µM (active)
same,AC50,[1],3.49 µM (active)
same,AC50,[15],12.7 µM (active)
same,outcome,[11],inactive
O=C(Oc1ccccc1)c1ccccc1,AC50,[3],45.2 µM (active)
O=C(O)/C=C\C(=O)O,outcome,[16],inactive
same,outcome,[17],inactive
same,outcome,SRD5A2 (gene 6716),inactive
CCOC(=O)c1ccccc1,outcome,[11],inactive
CC(=O)OC(C)(C)Cc1ccccc1,outcome,[3],inactive
CC(=[OH+])/C=C(/C)[O-].CC(=[OH+])/C=C(/C)[O-].CC(=[OH+])/C=C(/C)[O-].[Fe],outcome,[18],inactive
CCCCCCCCCCCCCCCCCC[N+](C)(C)C,AC50,[18],2.53 µM (active)
same,AC50,[14],1.06 µM (active)
same,AC50,[15],2.61 µM (active)
same,AC50,[2],2.52 µM (active)
same,AC50,[12],2.93 µM (active)
COc1ccc2ccccc2c1,AC50,[12],25 µM (active)
